# PubChem BioAssay (NCATS)
# Inconclusive results are not listed. Entries that show only a call come without a potency. Unmarked numbers belong to inactive results. Activity calls are given as the source filed them. The call rests on the fitted dose curve; in most records, active means well fitted curve in the direction sought with a large enough effect; inconclusive means small, poorly fitted or top-dose-only effect, or another doubt; inactive means no such curve, though single readings can be large; an effect the other way counts as inactive or inconclusive.
# Experiments:
# [1] = molecular target: Rap guanine nucleotide exchange factor 3 (Homo sapiens) (UniProt O95398); assay: Confirmatory qHTS for agonist of cAMP-regulated guanine nucleotide exchange factor 3 (EPAC1) (AID 1645881); further: nearly all actives have a fitted effect of over 75% in size; further: potency means the concentration at half of the fitted maximal effect;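 on activation: EPAC1 catalysed release of BODIPY-GDP from Rap1B seen as fluorescence loss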
# Sequence of Rap guanine nucleotide exchange factor 3 (Homo sapiens) (O95398 whole entry, looked up): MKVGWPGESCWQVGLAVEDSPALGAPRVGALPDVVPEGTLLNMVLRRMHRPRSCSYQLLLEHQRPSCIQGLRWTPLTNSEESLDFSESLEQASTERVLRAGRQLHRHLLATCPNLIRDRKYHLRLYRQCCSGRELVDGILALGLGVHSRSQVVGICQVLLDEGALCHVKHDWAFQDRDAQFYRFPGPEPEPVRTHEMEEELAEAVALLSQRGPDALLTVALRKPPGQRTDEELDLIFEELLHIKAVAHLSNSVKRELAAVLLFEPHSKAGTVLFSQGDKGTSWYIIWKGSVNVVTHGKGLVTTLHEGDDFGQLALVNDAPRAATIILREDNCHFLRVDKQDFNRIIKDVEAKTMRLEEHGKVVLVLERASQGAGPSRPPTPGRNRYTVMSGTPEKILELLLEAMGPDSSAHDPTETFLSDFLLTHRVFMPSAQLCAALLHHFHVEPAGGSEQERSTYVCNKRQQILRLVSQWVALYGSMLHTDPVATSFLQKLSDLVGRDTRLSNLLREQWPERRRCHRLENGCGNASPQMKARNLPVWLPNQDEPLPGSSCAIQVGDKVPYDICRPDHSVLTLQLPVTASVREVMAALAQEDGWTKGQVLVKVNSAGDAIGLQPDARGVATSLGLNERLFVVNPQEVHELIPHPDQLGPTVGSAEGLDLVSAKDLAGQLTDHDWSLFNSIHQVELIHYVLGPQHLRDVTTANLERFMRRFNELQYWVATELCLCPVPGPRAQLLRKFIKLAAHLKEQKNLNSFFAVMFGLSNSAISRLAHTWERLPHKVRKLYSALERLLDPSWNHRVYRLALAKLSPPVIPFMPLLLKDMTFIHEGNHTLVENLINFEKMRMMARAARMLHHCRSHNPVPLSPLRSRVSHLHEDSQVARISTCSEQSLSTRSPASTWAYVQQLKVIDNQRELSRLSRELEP
# [2] = molecular target: Rap guanine nucleotide exchange factor 4 (Homo sapiens) (UniProt Q8WZA2); assay: Confirmatory qHTS for antagonist of cAMP-regulated guanine nucleotide exchange factor 4 (EPAC2) (AID 1645885); further: nearly all actives have a fitted effect of over 25% in size; further: potency means the concentration at half of the fitted maximal effect
# Sequence of Rap guanine nucleotide exchange factor 4 (Homo sapiens) (Q8WZA2 whole entry, looked up): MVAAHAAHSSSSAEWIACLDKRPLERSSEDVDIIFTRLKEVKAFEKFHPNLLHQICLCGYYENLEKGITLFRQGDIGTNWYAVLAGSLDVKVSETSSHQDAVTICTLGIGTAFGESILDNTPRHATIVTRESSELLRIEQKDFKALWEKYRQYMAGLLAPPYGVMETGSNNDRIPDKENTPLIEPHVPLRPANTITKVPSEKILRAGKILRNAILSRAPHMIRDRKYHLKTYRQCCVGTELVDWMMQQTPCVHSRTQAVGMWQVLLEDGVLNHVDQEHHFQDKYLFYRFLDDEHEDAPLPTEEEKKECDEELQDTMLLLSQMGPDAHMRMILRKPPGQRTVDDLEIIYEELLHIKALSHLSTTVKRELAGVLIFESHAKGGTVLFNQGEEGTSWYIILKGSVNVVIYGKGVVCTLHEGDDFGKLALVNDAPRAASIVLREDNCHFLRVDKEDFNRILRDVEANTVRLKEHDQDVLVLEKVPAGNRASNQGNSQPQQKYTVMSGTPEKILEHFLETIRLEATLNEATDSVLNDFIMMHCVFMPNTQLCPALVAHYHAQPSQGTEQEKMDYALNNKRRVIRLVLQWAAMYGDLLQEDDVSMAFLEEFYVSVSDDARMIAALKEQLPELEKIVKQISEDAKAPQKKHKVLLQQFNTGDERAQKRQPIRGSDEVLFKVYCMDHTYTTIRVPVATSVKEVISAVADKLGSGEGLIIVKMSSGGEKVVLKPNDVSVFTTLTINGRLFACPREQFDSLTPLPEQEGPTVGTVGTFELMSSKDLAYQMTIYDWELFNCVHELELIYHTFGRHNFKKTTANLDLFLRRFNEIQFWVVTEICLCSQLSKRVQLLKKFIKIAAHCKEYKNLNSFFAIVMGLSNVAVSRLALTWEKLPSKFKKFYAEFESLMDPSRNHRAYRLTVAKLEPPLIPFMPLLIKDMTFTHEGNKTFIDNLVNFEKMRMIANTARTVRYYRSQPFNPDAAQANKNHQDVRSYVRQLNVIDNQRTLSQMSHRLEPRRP
# [3] = molecular target: Rap guanine nucleotide exchange factor 3 (Homo sapiens) (UniProt O95398); assay: Counterscreen qHTS for antagonist of cAMP-regulated guanine nucleotide exchange factor 3 (EPAC1) (AID 1645888);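 further: fluorescence loss as bound BODIPY-GDP is released from Rap1B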
# Procedure, shortened: (§1)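 Rap1B-BODIPY-GDP 250 nM + GDP 50 uM; cpds 7-pt, final 9.74 nM–152 uM (activator mode) or from 7.32 nM upwards (inhibitor mode); RT; FI 480/540 nm at 5 and 30 min, then ± cAMP, reread.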
# [4] = molecular target: Rap guanine nucleotide exchange factor 3 (Homo sapiens) (UniProt O95398); assay: Counterscreen qHTS for agonist of cAMP-regulated guanine nucleotide exchange factor 3 (EPAC1) (AID 1645889); further: nearly all actives have a fitted effect of over 40% in size; further: potency means the concentration at half of the fitted maximal effect
# Procedure, shortened: as §1
structure (smiles),measurement,setting,value
COc1ccccc1/C=C(/C(=O)OCC(=O)Nc1ccc(N(C)C)cc1)c1ccccc1,Potency,[1],inactive
same,Potency,[2],5.36 µM (active)
same,Potency,[3],inactive
same,Potency,[4],inactive
Cc1nc([N+](=O)[O-])c(Br)n1Cc1ccc(Cl)c(Cl)c1,Potency,[1],inactive
same,Potency,[3],inactive
CCCN1C(=O)c2[nH]nc(-c3ccc(F)cc3)c2C1c1ccc(O)c(OCC)c1 (stereo unspecified),Potency,[1],inactive
same,Potency,[2],inactive
same,Potency,[3],inactive
same,Potency,[4],inactive
CN(CC(=O)Nc1cccc(F)c1)C(=O)/C=C/c1cc(Br)ccc1OC(F)F,Potency,[1],inactive
same,Potency,[3],inactive
CC1=Nc2ccccc2/C1=C/c1sc(=N)n(-c2nccs2)c1O,Potency,[1],inactive
same,Potency,[2],inactive
same,Potency,[3],inactive
same,Potency,[4],56.2 µM (active)
Cc1cc(N(CCO)Cc2ccccc2)n2nc(-c3ccc(C(C)(C)C)cc3)nc2n1,Potency,[1],inactive
same,Potency,[2],inactive
same,Potency,[3],inactive
same,Potency,[4],inactive
S=C(Nc1ccc2nsnc2c1)N1CCCCC1,Potency,[1],inactive
same,Potency,[3],inactive
Cc1ccc2nc(-c3ccccc3)c(Cc3cccc(Cl)c3)n2c1,Potency,[1],inactive
same,Potency,[3],inactive
Cc1cccc2sc(N(Cc3cccnc3)C(=O)c3cccs3)nc12,Potency,[1],inactive
same,Potency,[2],inactive
same,Potency,[3],inactive
same,Potency,[4],25.1 µM (active)
O=C(CSc1nc2ccccc2o1)N/N=C/c1ccc(O)c(O)c1,Potency,[1],inactive
same,Potency,[2],inactive
same,Potency,[3],inactive
Cn1cc(/C=C/c2cc[n+](C)cc2)c2cc(F)ccc21,Potency,[1],inactive
same,Potency,[2],inactive
same,Potency,[3],inactive
same,Potency,[4],inactive
Cc1cccc(Cn2nnc3c(=O)[nH]c(C4CCCN(C(=O)c5ccc(C(C)(C)C)cc5)C4)nc32)c1 (stereo unspecified),Potency,[1],inactive
same,outcome,[2],inactive [at 12.7 µM]
same,Potency,[4],inactive
CN(CC(=O)Nc1ccc(Cl)c(C(F)(F)F)c1)C(=O)c1ccc2c(c1)OCCO2,Potency,[1],inactive
same,Potency,[2],inactive
same,Potency,[3],inactive
same,Potency,[4],inactive
Cc1nc(N)sc1-c1csc(Nc2ncccn2)n1,Potency,[1],inactive
same,Potency,[2],inactive
same,Potency,[3],inactive
same,Potency,[4],inactive
N#Cc1c(N)c(C#N)c(-c2ccc(O)cc2)c2c1CCCC2,Potency,[1],inactive
same,Potency,[3],inactive
Clc1ccc(CSc2nnc(-c3ccccn3)n2Cc2ccco2)cc1Cl,Potency,[1],inactive
same,Potency,[3],inactive
CC(C)(C)c1cc(NCCCn2ccnc2)n2ncc(-c3ccccc3)c2n1,Potency,[1],inactive
same,Potency,[2],inactive
same,Potency,[4],inactive
Cc1nc(NC(=O)c2c(-c3ccccc3)c(-c3ccccc3)nn(C)c2=O)sc1C,Potency,[1],inactive
same,Potency,[2],inactive
same,Potency,[3],inactive
same,Potency,[4],inactive
Nc1nc(CSc2ccc(Cl)cc2)nc(N2CCCCC2)n1,Potency,[1],inactive
same,Potency,[2],inactive
same,Potency,[3],inactive
CN(C)c1ccc(/C=C2\C(=N)N3N=C(CC(=O)N4CCCCC4)SC3=NC2=O)cc1,Potency,[1],inactive
same,Potency,[2],inactive
same,Potency,[3],inactive
same,Potency,[4],inactive
O=C1OC(Cc2ccccc2)(c2ccccc2)c2ccccc21 (stereo unspecified),Potency,[1],inactive
same,Potency,[2],inactive
same,Potency,[3],inactive
same,Potency,[4],inactive
Cc1ccc(CNC(=O)c2cccc3c2C(=O)c2ccc(N4CCCCC4)cc2S3(=O)=O)cc1,Potency,[1],11.2 µM (active)
same,Potency,[2],inactive
same,"activity change, negative = inhibition",[3],-7.83% [at 30.8 µM]
same,Potency,[4],11.2 µM (active)
COc1ccc(C(=O)/C=C/c2ccccc2)c(OC)c1,Potency,[1],inactive
same,Potency,[3],inactive
Cc1ccc(SCC(=O)Nc2ccccc2N2CCOCC2)cc1,Potency,[1],inactive
same,Potency,[2],inactive
same,Potency,[3],inactive
same,Potency,[4],inactive
Cc1nc2c(C(=O)NCc3ccccc3Cl)c[nH]n2c(=O)c1Cc1cccc(Cl)c1,Potency,[1],inactive
same,Potency,[2],inactive
same,Potency,[3],inactive
same,Potency,[4],inactive
COC(=O)c1ccc2nc(-c3cccc(Br)c3)c(Cc3ccccc3)n2c1,Potency,[1],inactive
same,Potency,[3],inactive
O=C(Nc1ccc(F)cc1)c1cccc(N2C(=O)C3C4C=CC(C5CC45)C3C2=O)c1 (stereo unspecified),Potency,[1],inactive
same,Potency,[3],inactive
COc1ccc(/C=C2\SC(=S)N(CCC(=O)N3CCCCC3CCO)C2=O)cc1 (stereo unspecified),Potency,[1],inactive
same,Potency,[2],inactive
same,Potency,[3],inactive
same,Potency,[4],inactive
COc1ccc(NC(=O)c2cc(-c3cc(Cl)ccc3C)n[nH]2)cn1,Potency,[1],inactive
same,Potency,[3],inactive
Cc1ccc2sc(N(CCCN(C)C)C(=O)c3nc4ccccc4s3)nc2c1C,Potency,[1],inactive
same,Potency,[3],inactive
COc1ccc(NC(=O)COC(=O)CCCOc2ccc(Cl)cc2Cl)cc1Cl,Potency,[1],inactive
same,Potency,[2],6.01 µM (active)
same,Potency,[3],inactive
same,Potency,[4],inactive
O=S(=O)(c1cccc2ccccc12)N1CCCCC1,Potency,[1],inactive
same,Potency,[2],21.3 µM (active)
same,Potency,[3],inactive
same,Potency,[4],inactive
O=C(O)c1ccc(NS(=O)(=O)c2ccc3c(c2)C2C=CCC2C(c2ccccc2F)N3)cc1 (stereo unspecified),Potency,[1],inactive
same,Potency,[2],75.7 µM (active)
same,Potency,[3],inactive
same,Potency,[4],44.7 µM (active)
Cc1ccccc1OCC(=O)Nc1ccc(C(=O)OCc2cc(=O)n3c(C)csc3n2)cc1,Potency,[1],inactive
same,Potency,[2],inactive
same,Potency,[4],inactive
CCOc1ccc(C2C3=C(CCCC3=O)Nc3ccc4ncccc4c32)cc1 (stereo unspecified),Potency,[1],inactive
same,"activity change, negative = inhibition",[3],-12.5% [at 30.8 µM]
CC(=O)N(CCC(Cc1ccccc1)c1ccco1)Cc1ccco1 (stereo unspecified),Potency,[1],inactive
same,"activity change, negative = inhibition",[3],-6.33% [at 30.8 µM]
same,activation,[4],32.1% [at 30.8 µM]
C/[N+]([O-])=C/c1c(OCc2ccccc2)ccc2ccccc12,Potency,[1],inactive
same,Potency,[3],inactive
same,Potency,[4],inactive
O=C(O)c1cccc(Cn2c(Cl)c(/C=N/NC(=O)c3cc4ccccc4cc3O)sc2=O)c1,Potency,[1],inactive
same,Potency,[3],inactive
CC(=O)NC(c1cccc(F)c1)c1nc(/C=C/c2ccccc2)cs1 (stereo unspecified),Potency,[1],inactive
same,Potency,[3],inactive
COC(=O)c1ccc2nc(-c3ccc(Cl)cc3)c(Cc3ccsc3)n2c1,Potency,[1],inactive
same,Potency,[3],inactive
same,Potency,[4],inactive
COC(=O)c1ccc2nc(-c3ccco3)c(Cc3cccc(F)c3)n2c1,Potency,[1],inactive
same,Potency,[3],inactive
same,Potency,[4],inactive
COC(=O)c1ccc2nc(-c3cccc(Cl)c3)c(Cc3ccccc3)n2c1,Potency,[1],inactive
same,"activity change, negative = inhibition",[3],-21.2% [at 30.8 µM]
same,activation,[4],15.5% [at 30.8 µM]
CCCC(C(=O)Nc1ccc(S(=O)(=O)Nc2nccs2)cc1)c1ccccc1 (stereo unspecified),Potency,[1],inactive
same,"activity change, negative = inhibition",[3],-24.2% [at 30.8 µM]
same,activation,[4],8.61% [at 30.8 µM]
CCC(=O)N(CCC(c1ccc(C)cc1)c1ccco1)Cc1ccco1 (stereo unspecified),Potency,[1],inactive
same,"activity change, negative = inhibition",[3],-11.4% [at 30.8 µM]
same,activation,[4],19.5% [at 30.8 µM]
CCOC(=O)C1=C(c2ccccc2)c2ccccc2OC1C(=O)OCC (stereo unspecified),Potency,[1],inactive
same,"activity change, negative = inhibition",[3],-22.2% [at 30.8 µM]
same,activation,[4],24.5% [at 30.8 µM]
CSc1nc(N)c(C(=O)N(c2ccccc2)c2ccccc2)s1,Potency,[1],inactive
same,"activity change, negative = inhibition",[3],-10.5% [at 30.8 µM]
same,activation,[4],22.8% [at 30.8 µM]
COc1cccc(-c2coc3c(C)c4oc(=O)c(CCC(=O)O)c(C)c4cc23)c1,Potency,[1],inactive
same,Potency,[3],inactive
same,Potency,[4],inactive
CCC(=O)N(CCC(Cc1ccccc1)c1ccco1)Cc1ccco1 (stereo unspecified),Potency,[1],inactive
same,Potency,[3],inactive
same,Potency,[4],inactive
COc1ccc(C(=O)Oc2ccc(/C=N/Nc3ccc(Cl)c(C(=O)O)c3)cc2OC)cc1,Potency,[1],inactive
same,Potency,[3],inactive
Cc1cccc(Oc2ccccc2NC(=O)C2=COCCO2)c1,Potency,[1],inactive
same,Potency,[3],inactive
COC(=O)c1ccc2nc(C3CCCCC3)c(Cc3ccccc3C(F)(F)F)n2c1,Potency,[1],inactive
same,Potency,[3],inactive
same,Potency,[4],inactive
O=C(COc1ccc(F)cc1Br)NCC1COc2ccccc2O1 (stereo unspecified),Potency,[1],inactive
same,Potency,[3],inactive
same,Potency,[4],inactive
COc1ccc(C2CC(=O)Oc3cc(OC)c(OC)c(OC)c32)cc1 (stereo unspecified),Potency,[1],inactive
same,"activity change, negative = inhibition",[3],-24.9% [at 30.8 µM]
same,activation,[4],20% [at 30.8 µM]
COC(=O)CN(c1nc(C)c(Br)c(OC)n1)S(=O)(=O)c1ccccc1,Potency,[1],inactive
same,Potency,[3],inactive
Cn1ccc2c(-c3ccc(C(C)(C)C)cc3)cc3c(c21)C1CCC3O1 (stereo unspecified),Potency,[1],inactive
same,Potency,[3],inactive
same,Potency,[4],inactive
